In PubChem BioAssay AID623870 (Broad Institute, 2012):
The whole screen tested about 390,000 compounds, of which about 2,600 (0.67%) were called active. The full list was thinned out, with actives kept by preference. Unmarked numbers belong to inactive results.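 The calls were made as follows: active = mean inhibition of replicates at least 50% and at least half of replicates each reaching 50%; inconclusive = half or more replicates reach 50% but mean below 50%; inactive = the rest.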

target: Transforming acidic coiled-coil-containing protein 3 (Homo sapiens) (UniProt Q9Y6A5); assay: disruptors of ARNT/TACC3 protein interaction, primary screen, biochemical, AlphaScreen, single concentration (AID 623870); conditions: AlphaScreen His-ARNT PAS-B/GST-TACC3 binding, luminescence; at 9.99 µM; active compounds read high; TACC3 fragment carries E629A point mutation;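 also: 0% = complete ARNT plus TACC3 wells and 100% = ARNT alone without TACC3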

| SMILES | inhibition |
| --- | --- |
| O=C(NC[C@@H]1[C@@H](c2ccccc2)[C@H](CO)N1C(=O)C1CCC1)NC1CCCC1 | -6.78% |
| C/C=C/c1ccc([C@H]2[C@@H](CO)N(S(C)(=O)=O)[C@@H]2CN(C)C(=O)CC)cc1 | 7.87% |
| CO[C@H]1CN(C)C(=O)c2ccc(NC(=O)c3ccc4c(c3)OCO4)cc2OC[C@@H](C)NC[C@@H]1C | -11.2% |
| C[C@@H]1CN([C@@H](C)CO)C(=O)c2cc(NS(=O)(=O)c3cccs3)ccc2O[C@H]1CN(C)CC1CCCCC1 | 54.3% (active) |
| COc1ccc(Cc2nnc(N/N=C/c3ccccc3O)[nH]c2=O)cc1OC | 58.3% (active) |
| CNC(=O)C[C@@H]1CC[C@@H]2[C@H](COc3ccc(NC(=O)Nc4ccccc4)cc3C(=O)N2C)O1 | -2.84% |
| CCCNC(=O)Nc1ccc2c(c1)C(=O)N(C)C[C@@H](OC)[C@@H](C)CN(Cc1ccccn1)[C@@H](C)CO2 | -2.12% |
| C[C@H]1CN([C@@H](C)CO)C(=O)c2cc(NC(=O)Nc3ccc4c(c3)OCO4)ccc2O[C@@H]1CN(C)Cc1ccc(Oc2ccccc2)cc1 | 28.7% |
| CNC[C@@H]1Oc2ccc(NC(=O)C3CCCCC3)cc2CC(=O)N([C@@H](C)CO)C[C@H]1C | -6.19% |
| COc1cccc(N(CC(=O)N2CCc3ccccc3C2)S(C)(=O)=O)c1 | 1.07% |
| O=C(C[C@@H]1C[C@@H]2c3cc(NC(=O)CC4CC4)ccc3O[C@@H]2[C@@H](CO)O1)NCCN1CCCCC1 | -1.06% |
| COC(=O)C[C@@H]1CC[C@@H]2[C@H](COc3ccc(NC(=O)c4ccccc4OC)cc3C(=O)N2C)O1 | -6.13% |
| CCCNC(=O)C[C@H]1CC[C@H]2[C@@H](COC[C@@H](O)CN2C(=O)Nc2ccc(Cl)c(Cl)c2)O1 | -0.599% |
| C/C=C/c1cnc2c(c1)C(=O)N([C@@H](C)CO)C[C@@H](C)[C@H](CN(C)Cc1ccccc1)O2 | -2.09% |
| CC(C)CC#Cc1cnc2c(c1)C(=O)N([C@@H](C)CO)C[C@H](C)[C@@H](CN(C)C(=O)c1ccc(F)cc1)O2 | 7.13% |
| Cc1cc(C(=O)Nc2ccc3c(c2)C(=O)N(C)[C@@H]2CC[C@H](CC(=O)NC4CCCC4)O[C@@H]2CO3)no1 | -1.61% |
| O=C1c2cccc3cccc(c23)C(=O)N1CCCCCc1n[nH]c(=S)o1 | 28.3% (active) |
| CC1(c2ccc(Cl)cc2Cl)NC(=O)N(CC(=O)Nc2cccnc2Cl)C1=O (stereo unspecified) | 0.909% |
| Oc1ccc(N=Nc2nccs2)c(O)c1 | 80.9% (active) |
| COCC(=O)N1CC[C@@H]2[C@@H](CO)Nc3ccc(-c4ccc(C(=O)N(C)C)cc4)cc3[C@@H]21 | -12.5% |
| OC[C@H]1[C@@H](c2ccc(C#CC3(O)CCCC3)cc2)[C@H]2CN(Cc3cncnc3)CCCCN21 | 0.497% |
| CCCNC(=O)Nc1ccc2c(c1)OC[C@@H](C)N(C(=O)c1ccccc1F)C[C@H](C)[C@@H](OC)CN(C)C2=O | -9.6% |
| CO[C@@H]1CC[C@@H]2CCOc3ccc(C#N)cc3C(=O)N(C)C[C@H](c3ccccc3)CC(=O)N(C)C[C@H]1O2 | -7.48% |
| C#CCOCCOCCOCCNc1nc(N2CCN(C(=O)[C@H](CCCCN)n3cc([C@@H](N)C(C)CC)nn3)CC2)nc(N2CCN(C(=O)[C@H](Cc3ccc(O)cc3)n3cc([C@@H](N)C(C)CC)nn3)CC2)n1 (stereo partly specified) | 45.7% (active) |

| SMILES | inhibition |
| --- | --- |
| C[C@H]1CN([C@@H](C)CO)C(=O)c2cc(C3=CCCCC3)cnc2O[C@H]1CN(C)Cc1ccncc1 | -9.48% |
| CC1CCN(S(=O)(=O)c2nnc(NC(=O)COc3ccccc3F)s2)CC1 | 31.3% |
| C[C@H](CO)N1C[C@H](C)[C@@H](CN(C)CC2CCCCC2)Oc2ccc(NS(=O)(=O)c3cccs3)cc2CC1=O | 8.01% |
| CNC[C@@H]1OCCCC[C@H](C)Oc2ccc(NC(=O)Nc3ccc(OC)cc3)cc2C(=O)N([C@H](C)CO)C[C@@H]1C | -2.24% |
| COC(=O)C[C@H]1C[C@H]2c3cc(NC(=O)NC4CCCCC4)ccc3O[C@H]2[C@H](CO)O1 | -2.98% |
| CCC(=O)N(C)C[C@H]1Oc2cc(-c3ccccc3F)ccc2S(=O)(=O)N([C@H](C)CO)C[C@@H]1C | -1.89% |
| COc1c(O)ccc2c1CN1CCc3cc4c(cc3C1C2)OCO4 (stereo unspecified) | 59.9% (active) |
| Cc1c(NC(=O)CN2C(=O)C(=O)N(Cc3ccccc3)C2=O)c(=O)n(-c2ccccc2)n1C | 0.167% |
| Cn1c(=NC(=O)c2cnccn2)sc2ccccc21 | 50.2% (active) |
| Cc1ccnc(NS(=O)(=O)c2ccc(NC(=O)c3ccc(S(=O)(=O)N4CCOCC4)cc3)cc2)n1 | -1.47% |
| Cc1cc(C(=O)Nc2ccc3c(c2)C(=O)N(C)[C@@H]2CC[C@@H](CC(=O)NC4CCCC4)O[C@@H]2CO3)no1 | -5.47% |
| C[C@H]1CN([C@@H](C)CO)C(=O)c2cc(NC(=O)CCN3CCOCC3)ccc2O[C@@H]1CN(C)C(=O)Nc1ccc(C(F)(F)F)cc1 | 26.6% |
| COc1cc(SC#N)ccc1N=Cc1c(C)[nH]n(-c2ccc(C)cc2)c1=O | 2.45% |
| C[C@H](CO)N1C[C@H](C)[C@@H](CN(C)C)Oc2cc(C#Cc3ccccc3)ccc2S1(=O)=O | 8.14% |
| C[C@@H]1CN([C@@H](C)CO)C(=O)Cc2cc(NC(=O)Nc3ccc(F)cc3)ccc2O[C@@H]1CN(C)S(=O)(=O)c1ccccc1 | 2.95% |
| Cc1ccc(C(=O)Nc2ccc(C)c(S(=O)(=O)N(C)C)c2)s1 | -4.57% |
| CCCNC(=O)C[C@H]1C[C@@H]2c3cc(NC(=O)C4CCOCC4)ccc3O[C@@H]2[C@@H](CO)O1 | -13.8% |
| Oc1c(CN2CCN(c3ccc(F)cc3)CC2)cc(Cl)c2cccnc12 | 73.2% (active) |
| COc1ccc(S(=O)(=O)N(C)C[C@H]2OCCCC[C@H](C)Oc3ccc(NC(=O)CCC(F)(F)F)cc3C(=O)N([C@@H](C)CO)C[C@@H]2C)cc1 | 1.97% |
| CCOC(=O)c1cn[nH]c1NC(=S)Nc1ccccc1 | -4.6% |
| COc1ccccc1-c1cnc2c(c1)C(=O)N([C@H](C)CO)C[C@@H](C)[C@@H](CN(C)Cc1ccncc1)O2 | -5.7% |
| CCC(=O)N(C)C[C@H]1Oc2ncc(C#CC(C)C)cc2C(=O)N([C@@H](C)CO)C[C@H]1C | -8.34% |
| O=C(C[C@@H]1C=C[C@@H](NC(=O)c2ccccc2)[C@H](CO)O1)NCCc1ccncc1 | -9.84% |
| CC(C)CC#Cc1ccc2c(c1)O[C@H](CN(C)C(=O)c1cccnc1)[C@@H](C)CN([C@H](C)CO)S2(=O)=O | -3.52% |

| SMILES | inhibition |
| --- | --- |
| O=C(C1CCCC1)N1[C@H](CO)[C@@H]2c3ccccc3N(S(=O)(=O)c3ccccc3)C[C@@H]21 | -1.74% |
| CCOc1cc(N2CCOCC2)c(OCC)cc1NC(=O)COc1cccc2cccnc12 | 59.4% (active) |
| Oc1cccc(/C=N/Nc2ccc(Cl)nn2)c1O | 53.7% (active) |
| CCCN(C)C[C@@H]1OCCCC[C@@H](C)Oc2ccc(NS(=O)(=O)c3c(C)noc3C)cc2C(=O)N([C@H](C)CO)C[C@@H]1C | -10.1% |
| COc1ccc(-c2ccc([C@@H]3[C@@H](C#N)N(C(=O)C4CCC4)[C@@H]3CO)cc2)cc1 | -0.479% |
| CCc1nnc(NC(=O)CCN(c2ccc(C)cc2)S(=O)(=O)c2ccccc2)s1 | 2% |
| CCCN(C)C[C@H]1Oc2ncc(-c3cccnc3)cc2C(=O)N([C@@H](C)CO)C[C@@H]1C | -0.744% |
| CN1CCN(C(=O)C[C@H]2CC[C@H]3[C@H](COc4ccc(NC(=O)C5CC5)cc4C(=O)N3C)O2)CC1 | -1.07% |
| O=C(CN1CCOCC1)N[C@@H]1CC[C@@H](CCn2cc(C3CCCCC3)nn2)O[C@@H]1CO | 0.304% |
| COc1ccc(S(=O)(=O)N2CCOCC2)c(C)c1C | -0.167% |
| O=C1c2ccccc2-c2ncnc3c(N4CCOCC4)cc(N4CCOCC4)c1c23 | 11.8% |
| CC(=O)N(C)C[C@H]1Oc2cc(-c3ccc(C)cc3)ccc2S(=O)(=O)N([C@@H](C)CO)C[C@@H]1C | -9.76% |
| CO[C@H]1CN(C)C(=O)c2cc(NC(=O)C3CCOCC3)ccc2OC[C@@H](C)N(Cc2cccnc2)C[C@@H]1C | -4.49% |
| Cc1c(NC(=O)CSc2cccc3cccnc23)c(=O)n(-c2ccccc2)n1C | 93.2% (active) |
| O=C(NC[C@@H]1[C@@H](c2ccccc2)[C@@H](CO)N1Cc1ccccn1)C1CCC1 | 23.8% (active) |
| COc1ccc(CN(C)C[C@H]2Oc3c(NC(=O)c4ccncc4)cccc3C(=O)N([C@H](C)CO)C[C@@H]2C)cc1 | -4.67% |
| CN1C(=O)c2cc(NC(=O)c3cnccn3)ccc2OC[C@@H]2O[C@H](CC(=O)NC3CCC3)CC[C@@H]21 | -9.79% |
| COC(=O)C1=C(C)NC2=C(C(=O)c3ccccc32)C1c1ccc(-c2ccc(C(=O)O)cc2)o1 (stereo unspecified) | 65.4% (active) |
| COC(=O)C1=C(C)Nc2ncnn2C1c1cccnc1 (stereo unspecified) | 18.7% (active) |
| CCNC(=O)[C@H]1[C@H](CO)[C@H]2Cn3c(ccc(-c4cccc(OC)c4)c3=O)[C@H]2N1Cc1nccs1 | -9.07% |
| C[C@H](CO)N1C[C@H](C)[C@@H](CN(C)Cc2ccc(-c3ccccc3)cc2)Oc2ccc(NC(=O)CCCN(C)C)cc2CC1=O | 31.9% |
| CCCC#Cc1ccc2c(c1)O[C@@H](CN(C)S(=O)(=O)c1cccc(OC)c1)[C@H](C)CN([C@@H](C)CO)S2(=O)=O | 4.74% |
| COc1cc(C2c3cc4c(cc3C(O)C3COC(=O)C23)OCO4)cc(OC)c1OC (stereo unspecified) | -5.89% |
